Assay results as given in publication PMC7819943, “Rice protein-binding microarrays: a tool to detect cis-acting elements near promoter regions in rice”.
Over roughly 35,000 sequences, “fluorescence intensity (a.u.)” has its median near 10,000; the highest 2% begin near 52,000. What follows is part of a selection rich in the highest values, with near analogues and random picks from the rest.

target: T1, OsWOX13 (Oryza sativa, UniProt Q5QMM3 1-267); test: protein-binding microarray (RPBM); PBS, 2% BSA, 51.3 ng/ul salmon testes DNA, 50 uM zinc acetate, 200 nM TF, 25 C, 1 h; high values mean tight binding; conditions: protein: recombinant; tags: N-terminal polyhistidine and DsRed monomer fusion (pET32a); label: CyDye5-dUTP incorporated in the synthesized complementary strand; 3' TTTTT single-stranded linker to array surface; dsDNA, one strand shown
T1 sequence: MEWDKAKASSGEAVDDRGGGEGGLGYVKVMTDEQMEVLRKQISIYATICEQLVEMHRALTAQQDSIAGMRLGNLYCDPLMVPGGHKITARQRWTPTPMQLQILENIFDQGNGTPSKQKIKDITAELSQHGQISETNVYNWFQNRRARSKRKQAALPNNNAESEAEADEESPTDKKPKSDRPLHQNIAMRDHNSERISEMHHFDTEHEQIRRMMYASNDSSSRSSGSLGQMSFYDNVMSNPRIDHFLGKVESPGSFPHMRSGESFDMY
Method in brief: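 The binding signal is fluorescence intensity per feature, in arbitrary units, read on an Axon 4000B scanner. Polyhistidine- and DsRed-tagged transcription factors (N-terminal fusions) from E. coli BL21-CodonPlus were purified on Ni–NTA and applied at 200 nM for 1 h at 25 °C to a double-stranded, BSA-blocked custom Agilent array in buffer with 50 µM zinc acetate.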

Going from “TTGGGAAACGGAGGAAGTAATTAATTAGTCTTTGTGGAAACGGAGTCACCTAGTGCAG” to “TTAATTAACTCAGCTTCTAGTTCATATGACTCTTGCTAATCGGAGTCACCTAGTGCAG”, the binding signal rises from 3790 fluorescence intensity (a.u.) to 8400 fluorescence intensity (a.u.).

Going from “AATTTAATTAATTATGACTTCAGCTTGGTAGGTTCAGTTGCGGAGTCACCTAGTGCAG” to “ACAATCTTATAGCTAATTTATTATATATGTTAGCTTTAAGCGGAGTCACCTAGTGCAG”, the binding signal falls from 53000 fluorescence intensity (a.u.) to 4320 fluorescence intensity (a.u.).

First: AATATTTATGTTAATTATATATAGCTAATTATGATAATAGCGGAGTCACCTAGTGCAG
Second: TTGCTAATTAATTTATGTTAATTAGTAGCTAACCTAGCTGCGGAGTCACCTAGTGCAG
The binding signal of the first is lower: 18800 fluorescence intensity (a.u.) for the first, 65200 fluorescence intensity (a.u.) for the second.

Compared with “AATTAATAATTGCAATAGTTAGGTTATGAAGACTTCAGAGCGGAGTCACCTAGTGCAG”, “AAAACAGAAAATAGCCAGTCAACCAAACAGTTGTCTTGACCGGAGTCACCTAGTGCAG” is lower in binding signal: 15300 fluorescence intensity (a.u.) for the first, 6230 fluorescence intensity (a.u.) for the second.

First: TGCTAATGGCGGCCATAGATTTGTACAAGTATCAGCTGAGCGGAGTCACCTAGTGCAG
Second: AATTGCTGTTGATTTGCCACTACCACTCTCCCCAACAAGTCGGAGTCACCTAGTGCAG
The binding signal of the first is lower: 4480 fluorescence intensity (a.u.) for the first, 6370 fluorescence intensity (a.u.) for the second.

Going from “ACTGATTGCTGTTGGTCATTCCCGGGCCAGTCCCCACTCCCGGAGTCACCTAGTGCAG” to “CCCACATGCCAGACTGATTGCCAGTCATGAGCAAGGGTCCCGGAGTCACCTAGTGCAG”, the binding signal falls from 52400 fluorescence intensity (a.u.) to 23900 fluorescence intensity (a.u.).

Going from “ATCATAACTCCATCAGATAATTTGTGCAGAACGGCAGAACCGGAGTCACCTAGTGCAG” to “GTTTTAATTGTTTTACTGATTTGCAAATGAGTCTGGGATGCGGAGTCACCTAGTGCAG”, the binding signal rises from 5500 fluorescence intensity (a.u.) to 63500 fluorescence intensity (a.u.).

Compared with “CATGGATAATTTGTTTTGGAGTGACACACTGACACTGATGCGGAGTCACCTAGTGCAG”, “ACGAATCTAATGAGCCTAATTAATCCATGATTAGCCTATGCGGAGTCACCTAGTGCAG” is higher in binding signal: 9780 fluorescence intensity (a.u.) for the first, 21200 fluorescence intensity (a.u.) for the second.

First: AGTTCAATTGCTTTGATGAGTGAGCAGAGAGATGATGCAGCGGAGTCACCTAGTGCAG
Second: TTGAGATGATTTACTATTAATTTAGTCTATTGTTGAGATGCGGAGTCACCTAGTGCAG
The binding signal of the first is lower: 3420 fluorescence intensity (a.u.) for the first, 35700 fluorescence intensity (a.u.) for the second.

First: GAATCTATTGAGCCTAATTAATCCATGATTAGCCTATGTGCGGAGTCACCTAGTGCAG
Second: GTGTTGAATGCACTGATTTGTTCAGTGTCTGAGATTGATGCGGAGTCACCTAGTGCAG
The binding signal of the first is lower: 7730 fluorescence intensity (a.u.) for the first, 13100 fluorescence intensity (a.u.) for the second.

First: TTAATTATTTGAGCAAATTTAATGGGATGAGGGAATGATGCGGAGTCACCTAGTGCAG
Second: TCTTTACTTAATTAATTTGATGCATGTATGCCAGGATTTGCGGAGTCACCTAGTGCAG
The binding signal of the first is lower: 24800 fluorescence intensity (a.u.) for the first, 35800 fluorescence intensity (a.u.) for the second.

Compared with “ATGTTGATTGGAGTCTGATAACTTGTCACTGGATGACATGCGGAGTCACCTAGTGCAG”, “ATTAATTGATGCTTTGCTTGATTACTTGAGTCAGATCCAGCGGAGTCACCTAGTGCAG” is higher in binding signal: 61700 fluorescence intensity (a.u.) for the first, 63200 fluorescence intensity (a.u.) for the second.

Going from “CCAGCTTAATTGAGCCTGATTAGCCGAATCCATAATTGTGCGGAGTCACCTAGTGCAG” to “CATTGTCATCCTGAGTAGATTGCCAATTATATGGGTTTGGCGGAGTCACCTAGTGCAG”, the binding signal falls from 63800 fluorescence intensity (a.u.) to 6170 fluorescence intensity (a.u.).

First: CGTTTTGATGGATGGCTCAGATCGGTTCCGAATCGATCAACGGAGTCACCTAGTGCAG
Second: GGTTTAATTAATTAATCGCGCCAACCCAGATGCTAATCAGCGGAGTCACCTAGTGCAG
The binding signal of the first is lower: 5120 fluorescence intensity (a.u.) for the first, 50200 fluorescence intensity (a.u.) for the second.

First: TGAAAATTTTGTCGGAAATTTATCAGTGTATCAACTGTCTCGGAGTCACCTAGTGCAG
Second: TTTCTTGATTTGGTTGGGATTGGTTGTTCTTGGGCTTATCCGGAGTCACCTAGTGCAG
The binding signal of the first is lower: 6470 fluorescence intensity (a.u.) for the first, 24600 fluorescence intensity (a.u.) for the second.

Compared with “GTTGAGATTAATTGTTCTATACTACTTTCTCTATCTAAAACGGAGTCACCTAGTGCAG”, “GATAATTCTTATGTTACTGACTAATATGATAGTACTGAGTCGGAGTCACCTAGTGCAG” is lower in binding signal: 7990 fluorescence intensity (a.u.) for the first, 5770 fluorescence intensity (a.u.) for the second.

Going from “ATTAACCAGTATTAATAATTGAGGGACGTTGTATACTGGGCGGAGTCACCTAGTGCAG” to “ACTTACAAATTTTGTACTCAATTGAGATGTGCTTCGATTGCGGAGTCACCTAGTGCAG”, the binding signal falls from 20500 fluorescence intensity (a.u.) to 5640 fluorescence intensity (a.u.).

Compared with “AATTTGATTGATTTTACTCTCGAGCCAATTGAGATGTCTGCGGAGTCACCTAGTGCAG”, “TGTTGCTGTTGATTAGCTCTCACCTAATTTGTTGTGTATGCGGAGTCACCTAGTGCAG” is lower in binding signal: 64800 fluorescence intensity (a.u.) for the first, 18100 fluorescence intensity (a.u.) for the second.

Compared with “ATGAATCTAGTCAGATTGGCCAATTTGATTTGTTTTACTCCGGAGTCACCTAGTGCAG”, “TGTTAATCTTGCTGATTTTGTTATTGATTTTAATGCTATGCGGAGTCACCTAGTGCAG” is higher in binding signal: 9360 fluorescence intensity (a.u.) for the first, 17300 fluorescence intensity (a.u.) for the second.

First: GGAACAGGTACCATAATTGTTAATAACCTAATACTGGGCCCGGAGTCACCTAGTGCAG
Second: AGTTGATTGGTAAAGTGACATGCTTGAACACTGTTGGAGCCGGAGTCACCTAGTGCAG
The binding signal of the first is lower: 5270 fluorescence intensity (a.u.) for the first, 54000 fluorescence intensity (a.u.) for the second.

Compared with “TATAATTGTTACTGTTAATTGAGGTGGGAAATACCAGGTGCGGAGTCACCTAGTGCAG”, “TCAAAGTGATTGGTGACACTCTACACAACACACAGTTGAACGGAGTCACCTAGTGCAG” is lower in binding signal: 53500 fluorescence intensity (a.u.) for the first, 28400 fluorescence intensity (a.u.) for the second.

Compared with “ACACTTGGAGATTGGTAATAGATTACAGAAAGTTGAATGCCGGAGTCACCTAGTGCAG”, “CCTGATTAATTGTTAATTTTGCTGATGCAGCTGTTGCTTGCGGAGTCACCTAGTGCAG” is higher in binding signal: 14300 fluorescence intensity (a.u.) for the first, 65000 fluorescence intensity (a.u.) for the second.
